According to PubChem BioAssay (NCATS):
Inconclusive results are not listed. Calls of active or inactive are those of the source. Unless noted, the call rests on the fitted dose curve; in most records, active means well fitted curve in the direction sought with a large enough effect; inconclusive means small, poorly fitted or top-dose-only effect, or another doubt; inactive means no such curve, though single readings can be large; an effect the other way counts as inactive or inconclusive.

Columns and labels:
[1] = qHTS to identify inhibitors of the type 1 interferon - major histocompatibility complex class I in skeletal muscle: primary screen against the NCATS Pharmaceutical Collection (AID 1347407);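 further: luminescence of HiBiT knocked into endogenous HLA-B as interferon-induced MHC class I level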; further: potency means the concentration at half of the fitted maximal effect
Method in brief: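 Luminescence from HiBiT-tagged endogenous HLA-B*08:01 served as the read-out of IFN-beta-induced MHC class I in CRISPR-engineered C25cl48 myoblasts. Cells received 4 ng/ml IFN-beta plus compound (high final 46 uM, […]) for 24 h.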

[2] = biological target: Protein phosphatase 1D (Homo sapiens) (UniProt O15297); experiment: RapidFire Mass Spectrometry qHTS Assay for Modulators of WT P53-Induced Phosphatase 1 (WIP1) (AID 1347424);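 further: amount of dephosphorylated VEPPL-S-QETFS peptide product formed by WIP1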; further: potency means the concentration at half of the fitted maximal effect
Method in brief: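 Mass-spectrometric measurement of dephosphorylated peptide after a 5 min room-temperature reaction of 10 nM WIP1 with 2 uM phosphopeptide, following 1 h compound preincubation in 30 mM MgCl2 buffer.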

[3] = biological target: Protein phosphatase 1D (Homo sapiens) (UniProt O15297); experiment: Rhodamine-PBP qHTS Assay for Modulators of WT P53-Induced Phosphatase 1 (WIP1) (AID 1347425); further: % of control where 0% means no effect
Method in brief: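 WIP1 (5 nM final) was preincubated with compound for 1 hour at room temperature. It then dephosphorylated 10 uM VEPPL-pS-QETFS peptide in Tris-HCl pH 7.5 with 30 mM MgCl2. Released Pi was detected by 10 uM Rh-PBP fluorescence (ex 525/em 598 nm) read at 1-min intervals for 11 min, as delta f1 - f0.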

[4] = biological target: Calcium and integrin-binding protein 1 (Homo sapiens) (UniProt Q99828); experiment: Primary qHTS for Identification of Calcium Integrin Binding Protein 1 (CIB1) Competitor (AID 1508620); further: potency means the concentration at half of the fitted maximal effect
Method in brief: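 Fluorescence polarization competition: CIB1-GST (1 uM final) preincubated with compound 15 min at room temperature, then FITC-labeled alphaIIb peptide (100 nM final) added for another 15 min. Polarization read at Ex 480/Em 540.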

[5] = Primary qHTS for inhibitors of La Crosse Virus (LACV) - induced cell death in SH-SY5Y cells (AID 1508616);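 further: top concentration of the series differs between compounds; 0% = infected DMSO wells and 100% = uninfected DMSO wells; higher means more rescue of cells from virus-induced death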
Method in brief: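 Cytopathicity rescue screen: compounds pinned onto SH-SY5Y cells, which are then infected with LACV (MOI 0.01) and held 6 days at 37C. Percent activity is scaled between infected DMSO control and uninfected DMSO control.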

[6] = Primary qHTS for inhibitors of SARS-S pseudo-typed particle cell entry (AID 1479145; calls by dose curve; further: nearly all actives have a fitted effect of over 45% in size; further: potency means the concentration at half of the fitted maximal effect)
[7] = Primary qHTS for Huh7 cytotoxicity: counterscreen for inhibitors of MERS-S pseudotyped particle cell entry (AID 1479147; calls by dose curve; further: potency means the concentration at half of the fitted maximal effect)
[8] = Primary qHTS for Vero E6 cytotoxicity: counterscreen for inhibitors of SARS-S pseudo-typed particle cell entry (AID 1479150; calls by dose curve)
[9] = Primary qHTS for inhibitors of MERS-S pseudo-typed particle cell entry (AID 1479149; calls by dose curve; further: nearly all actives have a fitted effect of over 60% in size; further: potency means the concentration at half of the fitted maximal effect)
[10] = Counterscreen qHTS for small molecule stabilizers of the endoplasmic reticulum resident proteome: GLuc-NoTag assay (AID 1508627); further: potency means the concentration at half of the fitted maximal effect
Method in brief: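 Secreted GLuc lacking the SERCaMP modification is measured in SH-SY5Y cells exposed to compound for 19 h and then to thapsigargin (100 nM, 4 h) to deplete ER calcium; hits retested at 11 concentrations, up to 76.6 uM.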

[11] = Confirmatory qHTS for small molecule stabilizers of the endoplasmic reticulum resident proteome: Secreted ER Calcium Modulated Protein (SERCaMP) assay (AID 1508628); further: nearly all actives have a fitted effect of over 40% in size; further: potency means the concentration at half of the fitted maximal effect
Method in brief: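 GLuc-SERCaMP-expressing SH-SY5Y cells, pretreated 16 h with compound, are challenged with thapsigargin to empty ER calcium stores; after 4 h, coelenterazine is added directly to the medium and luminescence is imaged.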

[12] = Cell Viability qHTS for small molecule stabilizers of the endoplasmic reticulum resident proteome (AID 1508629); settings: cell viability counter-screen, 100 nM thapsigargin for final 4 h;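 further: compound exposure about 46 h in total before the viability read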; further: potency means the concentration at half of the fitted maximal effect;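 on max response: human SH-SY5Y neuroblastoma cells carrying the GLuc-SERCaMP reporter; on the % scale 0 is the no-effect control and ±100 the full control effect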
[13] = biological target: Calcium and integrin-binding protein 1 (Homo sapiens) (UniProt Q99828); experiment: Confirmatory qHTS for Identification of Calcium Integrin Binding Protein 1 (CIB1) Competitor (AID 1508617); further: on the % scale 0 is the no-effect control and ±100 the full control effect; nearly all actives have a fitted effect of over 65% in size
Method in brief: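 FP competition: CIB1-GST (1 uM final) in 5 mM HEPES pH 7.4, 125 mM NaCl, 5 mM CaCl2, 0.01% Tween20 preincubated 15 min RT with compounds (up to 114 uM), then FITC-alphaIIb peptide (100 nM), 15 min RT; Ex 480/Em 540.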

Calcium and integrin-binding protein 1 (Homo sapiens), sequence (Q99828 whole entry, looked up): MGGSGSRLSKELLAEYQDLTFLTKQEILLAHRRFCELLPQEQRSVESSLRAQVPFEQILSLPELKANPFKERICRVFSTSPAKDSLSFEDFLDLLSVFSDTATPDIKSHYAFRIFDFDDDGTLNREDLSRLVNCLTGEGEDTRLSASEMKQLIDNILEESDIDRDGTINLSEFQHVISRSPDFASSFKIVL
Protein phosphatase 1D (Homo sapiens), sequence (O15297 whole entry, looked up): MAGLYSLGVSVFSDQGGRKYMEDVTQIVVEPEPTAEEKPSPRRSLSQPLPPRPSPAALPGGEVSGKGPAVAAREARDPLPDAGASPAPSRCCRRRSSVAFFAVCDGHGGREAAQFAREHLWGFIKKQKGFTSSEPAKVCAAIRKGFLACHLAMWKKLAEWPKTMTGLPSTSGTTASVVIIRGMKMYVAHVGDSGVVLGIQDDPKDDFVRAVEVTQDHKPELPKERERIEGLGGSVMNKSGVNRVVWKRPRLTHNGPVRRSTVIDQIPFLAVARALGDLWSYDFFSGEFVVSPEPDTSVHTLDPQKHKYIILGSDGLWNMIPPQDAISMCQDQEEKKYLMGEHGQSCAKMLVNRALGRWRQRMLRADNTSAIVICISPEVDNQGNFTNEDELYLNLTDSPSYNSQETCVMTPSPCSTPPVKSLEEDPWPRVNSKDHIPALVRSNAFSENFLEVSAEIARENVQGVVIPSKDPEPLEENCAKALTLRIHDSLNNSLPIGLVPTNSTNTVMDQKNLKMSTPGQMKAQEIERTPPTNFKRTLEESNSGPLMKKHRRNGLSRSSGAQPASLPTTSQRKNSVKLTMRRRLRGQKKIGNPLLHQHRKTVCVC

O=C(CCCCl)c1ccc(F)cc1
inactive: Potency [1] | Potency [2] | outcome [3] | Potency [4]

C1CN2CCC1CC2
inactive: Potency [1] | Potency [2] | outcome [3] | Potency [4]

Nc1ccc(N)cc1
inactive: Potency [1] | Potency [2] | outcome [5] | Potency [4]

ClC1=C(Cl)C2(Cl)C(CBr)CC1(Cl)C2(Cl)Cl (stereo not drawn)
inactive: Potency [1] | Potency [2] | outcome [3] | Potency [4]

CC#C[C@]1(O)CC[C@H]2[C@@H]3C[C@H](C)C4=CC(=O)CC[C@]4(C)[C@H]3CC[C@@]21C
active: Potency [6] 20 µM
inactive: Potency [2] | outcome [3] | Potency [7] | Potency [8] | outcome [5] | Potency [4]

CCC(=O)O[C@H]1CC[C@H]2[C@@H]3CCC4=CC(=O)CC[C@]4(C)[C@H]3CC[C@]12C
inactive: Potency [2] | outcome [3] | Potency [6] | Potency [7] | Potency [9] | Potency [8] | Potency [4]

Sc1ccccc1Cl
inactive: Potency [1] | Potency [2] | outcome [3] | Potency [4]

C[C@]12Cc3nonc3C[C@@H]1CC[C@@H]1[C@@H]2CC[C@@]2(C)[C@H]1CC[C@]2(C)O
inactive: Potency [2] | outcome [3] | Potency [7] | Potency [8] | Potency [4]

CN1C(=O)[C@@H](NC(=O)c2cc3ccccc3[nH]2)N=C(c2ccccc2)c2ccccc21
inactive: Potency [1] | outcome [3] | outcome [5] | Potency [4]

CCOC(=O)c1cncn1C(C)c1ccccc1 (stereo not drawn)
inactive: Potency [2] | outcome [3] | Potency [6] | Potency [7] | Potency [8] | Potency [4]

OC(O)C(Cl)(Cl)Cl
inactive: Potency [1] | Potency [2] | outcome [3] | Potency [4]

CN1[C@@H]2CC[C@H]1CC(OC(=O)c1cc(Cl)cc(Cl)c1)C2 (stereo partly drawn)
inactive: Potency [1] | Potency [2] | outcome [3] | Potency [4] | Potency [10] | Potency [11] | max response [12] -1.72%

NC1(c2ccccc2)CCCCC1
inactive: Potency [1] | Potency [2] | outcome [3] | Potency [4] | Potency [10]
active: Potency [11] 56.2 µM

COc1cc(CC(C)N)cc2c1OCO2 (stereo not drawn)
inactive: Potency [1] | Potency [2] | outcome [3] | Potency [4]

CC[n+]1c(-c2ccccc2)c2cc(N)ccc2c2ccc(N)cc21
inactive: Potency [1] | outcome [5]
active: Potency [10] 20 µM | Potency [12] 3.16 µM

c1cc2c(c(N3CCNCC3)c1)OCCO2
inactive: Potency [1] | Potency [2] | outcome [3] | Potency [4] | Potency [10] | Potency [11] | max response [12] 5.26%

CCCCCCCCCCCC[N+](C)(C)CCOc1ccccc1
inactive: Potency [2] | outcome [3] | Potency [7]
active: Potency [9] 22.4 µM

c1ccc2nc(N3CCNCC3)ccc2c1
inactive: Potency [1] | outcome [3] | Potency [4]

Oc1ccc([C@H]2CNCc3c2ccc(O)c3O)cc1O
inactive: Potency [1] | outcome [3] | Potency [6] | Potency [7] | Potency [9] | Potency [8] | outcome [5]

Cc1nnc2n1-c1sc(CCc3ccc(CC(C)C)cc3)cc1C(c1ccccc1Cl)=NC2C (stereo not drawn)
active: Potency [9] 20 µM
inactive: Potency [1] | Potency [7] | Potency [8] | outcome [5] | Potency [4]

O=C(N[C@@H]1N=C(c2ccccc2F)c2cccc3c2N(CC3)C1=O)c1cc2ccccc2[nH]1
inactive: Potency [1] | outcome [3] | outcome [5] | Potency [4]

CC(C)=C[C@@H]1[C@@H](C(=O)OCc2coc(Cc3ccccc3)c2)C1(C)C
inactive: Potency [1] | Potency [2] | outcome [3] | Potency [4]

CC(=O)OC1(c2ccccc2)CCN(CCc2ccccc2)CC1
inactive: Potency [1] | Potency [2] | outcome [3] | Potency [4]

CCc1ccc(C2CCNCC2)cc1
inactive: Potency [1] | Potency [2] | outcome [3] | Potency [4]

CCC1(c2ccccc2)CCC(=O)NC1=O (stereo not drawn)
inactive: Potency [1] | Potency [2] | outcome [3] | Potency [4]

CN1C[C@@H](NS(=O)(=O)N(C)C)C[C@@H]2c3cccc4c3c(cn4C)C[C@H]21
inactive: Potency [1] | Potency [2] | outcome [3] | Potency [4]

COc1ccc2c(C(=O)c3ccc(Cl)cc3)c(C)n(CC(=O)O)c2c1
inactive: Potency [1] | outcome [3] | outcome [5] | Potency [4]

CC[C@]1(O)CC[C@H]2[C@@H]3CCC4=CCCC[C@@H]4[C@H]3CC[C@@]21C
inactive: Potency [2] | outcome [3] | Potency [6] | Potency [7] | Potency [9] | Potency [8] | outcome [5]
active: Potency [4] 31.6 µM

Cc1ccc([N+](=O)[O-])[c]2c1[O][Hg]2
inactive: Potency [13]
active: Potency [1] 11.8 µM | Potency [2] 3.98 µM | Potency [6] 10 µM | Potency [7] 2.24 µM | Potency [9] 2.82 µM
